Screens as filed in PubChem.
Only some compounds are listed: those with a hit (about 19% of all), similar ones and a draw of the others.
TDP1 cell noCPT: qHTS for Inhibitors of human tyrosyl-DNA phosphodiesterase 1 (TDP1): qHTS in cells in absence of CPT; DT40 Tdp1-/- hTDP1 cells, no CPT, ATP luminescence, 48 h; Potency, µM (series often up to 46.2 µM), without a hit: at the top dose activity change, negative = growth inhibition, most hits filed as inhibitors; 420,000 tested, 15% active; AID 686978, 2013; also: potency is read from the fitted curve at half-maximal effect; nearly all actives have a fitted effect of over 55% in size
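Seeded 400 DT40-hTDP1 cells/well (vehicle DMSO, no 20 nM CPT); pinned compounds; ≥48 hr at 37 °C; CellTiter-Glo luminescence as viability measure.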
HT1080NT lethal: qHTS for induction of synthetic lethality in tumor cells producing 2HG: qHTS for the HT-1080-NT fibrosarcoma cell line | HT-1080-NT fibrosarcoma viability, CellTiter-Glo ATP luminescence, 48 h | Potency, µM (highest dose often 46.1 µM), for the others: at the top dose activity, negative = less viability, hits mostly cytotoxic | 360,000 tested, 1.6% active;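 also: NT is the 2HG producing partner of a matched IDH1 knockdown line; potency is read from the fitted curve at half-maximal effect; 0% = DMSO-treated cells and -100% = media-only wells without cells; nearly all actives have a fitted effect of over 55% in size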
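Viability by CellTiter-Glo luminescence after 48 h compound exposure at 37C of HT-1080-NT cells (750/well, RPMI, 5% FBS). % activity scaled between DMSO wells and medium-only wells, then curve-fitted and categorized by curve class.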
ELG1 DNA repair: qHTS screen for small molecules that inhibit ELG1-dependent DNA repair in human embryonic kidney (HEK293T) cells expressing luciferase-tagged ELG1; AID 504467, 2011; HEK293T ELG1-luciferase reporter, luminescence, 16 h; DNA damage induced by 5-fluorouridine; 330,000 tested, 2.3% active; Potency, µM (titrated, usually from 46.1 µM), without a hit: top-dose activity change, negative = inhibition, hits mostly inhibitors; also: potency is read from the fitted curve at half-maximal effect; nearly all actives have a fitted effect of over 55% in size
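Reporter activity after DNA damage by 5-fluorouridine is monitored. Compound-treated cells incubate 16 hr at 37 °C, then ONE-Glo is added for 30 min before luminescence reading.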
IL-1B inflam inh: qHTS for Inhibitors of Inflammasome Signaling: IL-1-beta AlphaLISA Primary Screen. THP-1 LPS/ATP IL-1B secretion, AlphaLISA, 16 h; hits give low values. 360,000 tested, 4.7% active. activity change, % at 57.5 µM; in the data active = activity change below about -50%; inconclusive = mostly about -30% to -49%
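THP-1 cells pretreated 1 hr with compounds (up to 57.5 uM final), then stimulated with LPS (250 ng/mL final) plus ATP (1.25 mM final); secreted IL-1B measured by AlphaLISA after 16 hr, decreased signal indicating inhibition.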
HT1080 IDH1KD tx: qHTS for induction of synthetic lethality in tumor cells producing 2HG: qHTS for the HT-1080-IDH1KD cell line; HT-1080 IDH1 knockdown viability, ATP luminescence, 48 h; Potency, µM (doses to about 46.1 µM), for inactives: top-dose activity, negative = toxicity, most hits filed as cytotoxic; AID 686971, 2013; 360,000 tested, 2% active;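 also: potency is read from the fitted curve at half-maximal effect; 0% = DMSO wells and -100% = cell-free medium wells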
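Knockdown cells (IDH1KD HT-1080) received compounds 2 h after plating at 750 cells/well and were kept 48 h at 37 °C in 5% FBS RPMI. A CellTiter-Glo luminescence read gave % activity for curve fitting.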
TDP1 cell CPT: qHTS for Inhibitors of human tyrosyl-DNA phosphodiesterase 1 (TDP1): qHTS in cells in presence of CPT. chicken DT40 Tdp1-/-;hTDP1 cells + 20 nM CPT, ATP luminescence, 48 h. Potency, µM (titrated, usually from 46.2 µM), without a hit: top-dose activity change, negative = growth inhibition, usual class: inhibitors. 420,000 tested, 12% active; also: potency is read from the fitted curve at half-maximal effect; nearly all actives have a fitted effect of over 55% in size
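Cell growth measured by CellTiter-Glo luminescence after a minimum 48 h, 37 C compound exposure with 20 nM CPT in Tdp1-knockout DT40 cells stably expressing hTDP1, seeded 400/well; qHTS titration format.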
Starred values were filed as active, the others as inactive; ? = inconclusive; . = no result given; [ ] = dose if it differs, or a comment. Unless noted, calls follow the shape of the dose curve; as a rule, active = well fitted curve in the direction sought with a large enough effect; inconclusive = small, poorly fitted or top-dose-only effect, or another doubt; inactive = no such curve, though single readings can be large; an effect the other way counts as inactive or inconclusive. Unless noted, % is scaled to controls: 0 for no effect and ±100 for the full control effect.

SMILES	TDP1 cell noCPT	HT1080NT lethal	ELG1 DNA repair	IL-1B inflam inh	HT1080 IDH1KD tx	TDP1 cell CPT
COc1cccc(-c2cc3nc(-c4ccccc4)cc(=O)n3[nH]2)c1	2.6µM*	1.5µM*	?	88	1.3µM*	2.6µM*
COc1cc(-n2ccnc2SC)c(Cl)cc1Cl	18µM*	-7%	?	12	-12%	?
O=C1Nc2ccccc2CCC1Sc1nnc(-c2ccc(Cl)cc2)s1 (stereo unspecified)	29µM*	?	?	-5	4%	?
CN(C)CCNC(=O)c1onc(CSc2ccc(F)cc2)c1C(=O)NCCN(C)C	-18%	-20%	10%	-6	-17%	-8%
CCc1ccccc1N(C)S(=O)(=O)c1ccc2[nH]cc(C(=O)N3CCc4ccccc43)c(=O)c2c1	18µM*	?	?	-9	?	?
CN(C[C@@H](Cc1cccc2ccccc12)N(C[C@H](Cc1ccccc1)N(CCc1ccccc1)N=O)N=O)N=O	-24%	-9%	8%	18	-4%	?
Cn1c(NC(=O)c2ccccc2F)c(-c2cccs2)c(=O)c2ccccc21	-13%	-1%	13%	-26	-16%	?
O=C(NCCCN1CCCC1)c1cc(Sc2ccc(F)cc2)nc2ccccc12	-21%	21µM*	-1%	-52*	26µM*	-21%
CC(=O)NCC1CCCN(Cc2cn(-c3ccccc3F)nc2-c2cc(C)sc2C)C1 (stereo unspecified)	-23%	4%	-9%	-56*	-13%	?
CN1C(=O)NC(c2ccccc2)C2=C1CN(Cc1ccco1)C2=O (stereo unspecified)	2%	0%	-2%	11	-2%	-1%
CCC1(C2CCN(C(=O)c3cc(C)cc(C)c3)CC2)NC(=O)N(CCc2scnc2C)C1=O (stereo unspecified)	-17%	.	.	.	.	-5%[9.04 µM]
Cc1c2cnn(CC(=O)N3CCN(c4ccccc4)CC3)c(=O)c2c(C)n1Cc1ccc(F)cc1	13µM*	.	.	.	.	21µM*
Cc1cc(C)n2cc(CSc3nnnn3-c3ccccc3)nc2n1	-20%	15%	-2%	19	6%	-2%
COc1ccc([C@H]2CC(=O)C=C(c3ccccc3C(F)(F)F)C2)cc1	-11%	0%	-5%	-7	0%	-18%
COc1ccc(-c2cc(C)no2)cc1S(=O)(=O)N(C)c1ccc(C)cc1	9.2µM*	?	-25%	24	?	10µM*
Cc1csc(NC(=O)Cc2ccc(Br)cc2)n1	-6%	-23%	?	-9	-10%	8%
COc1ccc(-n2nnnc2C(c2ccccc2OC(F)(F)F)N2CCN(C/C=C/c3ccccc3)CC2)cc1 (stereo unspecified)	16µM*	-21%	.	-10	-20%	23µM*
COc1ccc2c(c1)CC(C1(O)C(=O)N(C)c3ccccc31)C2=O (stereo unspecified)	?	2%	-1%	0	0%	?
COc1ccc(CC(=O)NCC2CCCN(Cc3cc(OC)cc(OC)c3)C2)cc1 (stereo unspecified)	-12%	1%	2%	-50*	-1%	-21%
Cc1onc(-c2ccccc2Cl)c1C(=O)N1CCOC12CCCCC2	-11%	11%	-26%	18	7%	?
COc1ccc(-c2noc([C@@H]3O[C@H](CO)[C@H](O)[C@H](O)[C@H]3O)n2)cc1OC	15%	25%	.	18	4%	13%
CCOc1ccccc1CNC(=O)c1ccc2c(c1)N(CC)CCS2	9.2µM*	-3%	-12%	-23	-2%	15µM*
CCCCOc1ccc(CNn2c(C)nc3ccccc3c2=O)cc1	23µM*	9%	?	-4	1%	?
O=C(NNC(=O)c1cc(S(=O)(=O)N2CCOCC2)c(Cl)cc1Cl)c1ccccc1F	?	-13%	10%	-9	-5%	-11%
O=C(NCc1ccccc1)c1ccc2c(=O)n(CCCN3CCCC3=O)c(=S)[nH]c2c1	-21%	-3%	?	17	-3%	-22%
SMILES	TDP1 cell noCPT	HT1080NT lethal	ELG1 DNA repair	IL-1B inflam inh	HT1080 IDH1KD tx	TDP1 cell CPT
O=c1c2cc([N+](=O)[O-])ccc2nc(CN2CCN(c3ccccn3)CC2)n1-c1ccccc1F	15µM*	11%	?	32	5%	?
Cc1ccc(OCCOc2cccc(Br)c2)c([N+](=O)[O-])n1	-22%	-5%	?	-71*	-12%	0%
CC1C/C(=C/c2ccccn2)C(=O)/C(=C/c2ccccn2)C1 (stereo unspecified)	0.52µM*	0.65µM*	4.6µM*	-54*	0.58µM*	0.52µM*
COc1cc(N2C(=O)C=CC2=O)ccc1N1C(=O)C=CC1=O	0.92µM*	?	.	-99*	9.2µM*	0.73µM*
Cc1nc2nc(SCC(=O)NCCCN3CCCC3)nn2c(C)c1Cc1ccccc1Cl	?	-5%	?	-54*	-19%	?
Cc1c(Cl)cccc1NC(=O)CN1C(=O)CSc2ccc(S(=O)(=O)N3CCCC3)cc21	-14%	.	.	.	.	-12%
CCCCCC(=O)N1C[C@@H](n2cc(-c3ccc(F)cc3)nn2)[C@H](O)C[C@@H]1c1ccc(Cl)cc1	12µM*	?	.	-56*	16µM*	15µM*
Clc1cc(Br)ccc1OCCOCCN1CCOCC1	-27%	1%	30%	-15	1%	-29%
Cc1nc(SCC(=O)Nc2ccc(C)c(Cl)c2)cc(-c2ccccc2)n1	?	.	.	.	.	23µM*
Cc1ccc(S(=O)(=O)Nc2ccc(F)cc2)cc1C(=O)N1CCOCC1	?	5%	0%	12	5%	-4%
CS(=O)(=O)N1CCN(c2ccccc2NC(=O)c2ccc3ccccc3c2)CC1	?	-19%	12µM*	-4	-7%	?
